This is an account of results in ChEMBL document CHEMBL3988442, “University of Dundee, Small-Polar-MMV Screening Library” (2021).

Molecules are shown by their SMILES.

For assay [1], the target named is T1, Aspartate--tRNA(Asp/Asn) ligase (Mycobacterium tuberculosis (strain ATCC 25618 / H37Rv)) (UniProt P9WFW3). Further: in the data most compounds retested in dose-response had high values.
T1 sequence (whole entry): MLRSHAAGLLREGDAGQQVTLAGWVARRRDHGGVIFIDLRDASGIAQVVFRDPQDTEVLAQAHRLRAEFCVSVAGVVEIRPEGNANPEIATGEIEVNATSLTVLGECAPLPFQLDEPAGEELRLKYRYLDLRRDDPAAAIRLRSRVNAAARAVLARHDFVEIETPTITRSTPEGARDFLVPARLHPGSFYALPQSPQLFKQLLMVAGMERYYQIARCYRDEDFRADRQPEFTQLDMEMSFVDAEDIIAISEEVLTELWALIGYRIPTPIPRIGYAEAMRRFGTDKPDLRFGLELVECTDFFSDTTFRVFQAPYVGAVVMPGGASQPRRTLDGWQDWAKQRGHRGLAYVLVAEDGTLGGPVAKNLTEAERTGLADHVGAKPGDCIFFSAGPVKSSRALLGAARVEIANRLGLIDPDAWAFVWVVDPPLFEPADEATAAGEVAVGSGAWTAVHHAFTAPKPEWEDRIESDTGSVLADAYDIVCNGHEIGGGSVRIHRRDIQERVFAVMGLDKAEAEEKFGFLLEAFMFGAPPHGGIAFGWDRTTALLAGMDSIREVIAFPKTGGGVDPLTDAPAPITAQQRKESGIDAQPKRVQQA
The experiment in a line: Assay for Asp RNA synthetase-1 from Mycobacterium tuberculosis. It counts as functional. More on the design: scale not given: direction of the effect not stated beside the values. To be noted: 30 µM.

Assay [2] deals with Shiga toxin 2 (Escherichia coli O157:H7) (UniProt P09385+P09386). The experiment in a line: E. coli 0.157:H7 Shiga Toxin SOP - stx2 screening assay. It counts as functional. Details: scale not given: direction of the effect not stated beside the values. To be noted: 30 µM.

Consider `CC(C)c1nc(C2CCCN2CC(=O)Nc2nncs2)no1` (centres undefined), for which the results for the Percent Effect in assay [1] and in assay [2] were -6.57% and 9.9%, respectively.
In the same order, the values of `c1cnn(CC2CN(CCc3ccncc3)CCO2)c1` (centres undefined) are 2.1% and 17.1%.
Consider `O=C(Nc1nc2c(s1)CCC2)c1cccnc1N1CCOCC1`, for which the Percent Effect is -4.4% in assay [1] and -10.3% in assay [2].
In the same order, the values of `CCc1ccccc1CN1CC[C@@H](NC(=O)c2cccnc2)[C@H](O)C1` are -4.34% and -1.07%.
On to `CCOCCn1nc(C)cc1C(=O)N1CCN(C(C)C)C(CC)C1` (centres undefined), for which the Percent Effect was -1.08% in assay [1] and 10.1% in assay [2].
In the same order, the values of `CC1CN(C)c2ccccc2CN1C(=O)c1ccncc1` (centres undefined) are 6.3% and -12.6%.
With `CC(NC(=O)NCCNc1ncccn1)c1cccs1` (centres undefined), the results for the Percent Effect in assay [1] and in assay [2] were -2.58% and -27.7%, respectively.
In the same order, the values of `COc1ccc(CN(Cc2cncn2C)CC2CCCO2)c(OC)c1` (centres undefined) are 7.91% and 11.4%.
As for `COC(=O)CNC(=O)CSCc1nc(O)c2cc(C(C)C)sc2n1`, the Percent Effect in assay [1] was -0.639%; in assay [2], -7.38%.
Take `CCc1nnc(CNCC2CCN(CC(O)c3ccccc3)CC2)o1` (centres undefined): the Percent Effect in assay [1] is -2.95%; in assay [2], -40.8%.
In the same order, the values of `CC(=O)N1CCCN(C(=O)NCc2cc[nH]n2)CC1` are -1.74% and -9.44%.
In the same order, the values of `Cc1cc(CN(C)C(=O)c2ccc(C(F)(F)F)nc2)no1` are -0.926% and -2.99%.
In the same order, the values of `CNc1nc2c(s1)C(c1c(Cl)cccc1Cl)CC(=O)N2` (centres undefined) are 50.9% and 5.63%.
Turning to `CCc1ncncc1C(=O)N1CCN(Cc2ccco2)CC1`, the results for the Percent Effect in assay [1] and in assay [2] were 3.68% and 8.73%, respectively.
Regarding `COCCNc1ccc(CNC(=O)Nc2cn[nH]c2)cc1`, the Percent Effect in assay [1] is -0.4%; in assay [2], -2.17%.
In the same order, the values of `CC1CCCN(Cc2csc(-c3ncccn3)n2)CC1` (centres undefined) are -2.94% and -26.7%.
In the same order, the values of `CCc1noc(C)c1C(=O)N(C)Cc1ncc(C)c(OC)c1C` are -1.73% and 16.8%.
In the same order, the values of `O=C1CC[C@H]2CN(Cc3ccc(Cl)s3)CC[C@H]2N1CCc1c[nH]cn1` are 0.912% and -115%.
As for `O=C1NCC2(CCCN(Cc3ccccc3F)C2)Oc2ccccc21` (centres undefined), the values for the Percent Effect in assay [1] and in assay [2] were -5.17% and -17.2%, respectively.
In the same order, the values of `CC(C)c1noc(CCC(=O)NC(C)c2nnc3n2CCCCC3)n1` (centres undefined) are 0.353% and -13.7%.
Consider `c1csc(CN2CCOCC3(CCN(C4CCOCC4)C3)C2)n1` (centres undefined), for which the values for the Percent Effect in assay [1] and in assay [2] were 9.2% and -7.95%, respectively.
In the same order, the values of `N#Cc1ccc(C(=O)N2CC[C@H]3[C@@H]2CCC(=O)N3c2cccnc2)cc1` are 2.4% and -9.02%.
As for `CC(C)c1noc(CN(Cc2ccccc2F)C2CC2)n1`, the Percent Effect in assay [1] was 12.6%; in assay [2], -59.6%.
Take `CCc1noc(CNc2ccc(F)cc2OCC2CC2)n1`: the Percent Effect in assay [1] came to 1.97%; in assay [2], 0.5%.
In the same order, the values of `CN1[C@H](CN2CCCC2)C[C@@H]2CN(C(=O)c3cccn3C)CC[C@@H]21` are 2.46% and -2.89%.
For `CCCNC(=O)Nc1cccc2c1CCN(S(C)(=O)=O)C2`, the Percent Effect is 6.02% in assay [1] and -15% in assay [2].
In the same order, the values of `N#CCCN(C(=O)CN1CCCC1Cc1ccccc1)c1ccccc1` (centres undefined) are 2.91% and 27.4%.
In the case of `COc1ccc(CN2CCCC2Cn2nc(C)nc2C)cc1F` (centres undefined), the Percent Effect in assay [1] is -1.56%; in assay [2], -0.778%.
In the same order, the values of `Cc1ccc(CN2CCCC3(CCN(S(C)(=O)=O)C3)C2)o1` (centres undefined) are 5.01% and 3.27%.
As to `O=C(NCc1ccccn1)[C@H]1COC[C@H]2CN(Cc3ccoc3)C[C@H]21`, the Percent Effect in assay [1] is -0.779%; in assay [2] it was -0.902%.
In the same order, the values of `Cc1cc(C(N)=O)ccc1NC(=O)c1nc(N2CCCC2)ncc1Cl` are 1.84% and -35.5%.
In the same order, the values of `CC(C)NC(=O)N1CCC2(CC(=O)N(c3cccc(C#N)c3)C2)C1` (centres undefined) are 5.75% and 8.35%.
As to `Cc1nc(C2CCCN(C(=O)c3cccc(S(C)(=O)=O)c3)C2)no1` (centres undefined), the Percent Effect in assay [1] is -2.72%; in assay [2] it was -6.27%.
In the same order, the values of `COc1ccnc(N2CCN(C(=O)c3csc(C4CC4)n3)CC2)n1` are -0.494% and -2.7%.
Regarding `CCn1nc(C)cc1C(=O)Nc1cc(F)ccc1OCC1CCCO1` (centres undefined), the Percent Effect in assay [1] was -3.81%; in assay [2], 34.1%.
Regarding `Cc1nn(C)c2c(N3CCN(C(=O)c4ccccc4)CC3)ncnc12`, the Percent Effect is 0.348% in assay [1] and -28.7% in assay [2].
Consider `Cc1nc(C2CCCN(C(=O)Cn3ccccc3=O)C2)no1` (centres undefined), for which the Percent Effect in assay [1] was -1.54%; in assay [2], 25.3%.
